# Test results: PubChem BioAssay AID504848 (National Center for Advancing Translational Sciences (NCATS), 2011)
# The whole screen tested about 2,300 compounds, of which about 1,400 (61%) were called active. Inconclusive results (about 29%) are left out. Calls come from the whole dose curve; as a rule, active = well fitted inhibition curve with a large enough effect; inconclusive = small, poorly fitted or top-dose-only effect, or effect the other way; inactive = no such curve, though single readings can be large or run the other way. So high a share suggests a set chosen from earlier hits. Some of the results follow.
# Experiment: Confirmation screen for delayed death inhibitors of the malarial parasite plastid, 96 hour incubation; note: nearly all actives have a fitted effect of over 60% in size
# Conditions: P. falciparum luciferase growth in erythrocytes; series mostly up to 28.7 µM
# How it was run: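 Two-generation (96 h, 37 C) exposure of P. falciparum carrying an integrated firefly luciferase reporter in erythrocytes, 0.1% parasitemia and 2% hematocrit final, Albumax-supplemented RPMI. Luminescence decrease measures growth inhibition.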
# Potency is the fitted concentration of half-maximal effect.
row,Compound,Potency
1,O=C(CN1C(=O)/C(=C/c2ccc(F)cc2)SC1=S)N1CCN(CCc2ccccn2)CC1,15.8 µM (active)
2,O=C(CN1CCCCC1)N/N=C/c1ccc(Cl)cc1,inactive
3,Cc1cc2nsnc2c(S(=O)(=O)N2CCN(C)CC2)c1C,inactive
4,O=C(Nc1ccc(N2CCOCC2)c(Cl)c1)c1cc2ccccc2o1,2.82 µM (active)
5,COc1ccc(N2CCc3c(C)nc4c(OC)cc(OC)cc4c32)c(OC)c1,5.01 µM (active)
6,CCC(=O)NC(=S)Nc1ccc(NC(=O)c2ccc(C)c([N+](=O)[O-])c2)cc1,10 µM (active)
7,COc1cccc(/C=C2\SC(=S)N(CCC(=O)N3CCCCC3CCO)C2=O)c1 (configuration not stated),6.31 µM (active)
8,CCC1CCCCN1CCCNC(=O)Cn1c(=O)c2cccn2c2cccnc21 (configuration not stated),inactive
9,C[C@H](NC(=O)c1nc[nH]c1C(=O)N[C@H](C)c1ccccc1)C(=O)OCc1ccccc1,inactive
10,CCCCNC(=O)c1onc(CSc2ccccc2C)c1C(=O)O,inactive
11,COc1ccccc1-c1cc(C(=O)N/N=C/c2ccc(C)s2)c2ccccc2n1,5.01 µM (active)
12,CC(=O)NC(=S)Nc1ccccc1C(=O)NC1CCCCC1,12.6 µM (active)
13,CCOc1ccc(CCNC(=O)CCCn2nc(C)c3c(C)n(-c4ccccc4)nc3c2=O)cc1,11.2 µM (active)
14,Cc1ccc(NC(=O)CSc2nc3ccccc3c(=O)n2CCCN2CCCCC2)cc1Cl,6.31 µM (active)
15,O=C1c2cc(F)ccc2-n2c1nc1ccccc1c2=O,0.158 µM (active)
16,O=C(C[n+]1ccccc1)Nc1ccc(Cl)c([N+](=O)[O-])c1,7.08 µM (active)
17,O=C(/C=C/c1cccnc1)/C=C/c1cccnc1,3.55 µM (active)
18,CCC(=O)NCCc1cc2ccc(C)cc2[nH]c1=O,inactive
19,Cc1nn(CCCC(=O)NCc2ccco2)c(=O)c2nn(-c3ccccc3)c(C)c12,11.2 µM (active)
20,Cc1c(/C=N/NC(=O)c2cccs2)c2ccccc2n1Cc1ccccc1Cl,3.16 µM (active)
21,O=C(CCN1CCN(S(=O)(=O)c2cccc([N+](=O)[O-])c2)CC1)Nc1ccccc1F,10 µM (active)
22,Cn1c(=O)c2c([nH]c(=O)n2C)n(C)c1=O,inactive
23,CC(C)(C)NC(=O)[C@H]1CN(Cc2cccnc2)CCN1C[C@@H](O)C[C@@H](Cc1ccccc1)C(=O)N[C@H]1c2ccccc2C[C@H]1O,3.98 µM (active)

row,Compound,Potency
1,c1csc(CNc2ncnc3nc[nH]c23)c1,15.8 µM (active)
2,Cc1cccc(N(Cc2ccccc2)C(=O)CN2C(=O)NC3(CCCCC3C)C2=O)c1 (configuration not stated),11.2 µM (active)
3,CCc1c(C(=O)NC2CCCc3ccccc32)[nH]c(C)c1C(C)=O (configuration not stated),inactive
4,O=C1CN(C(=O)c2ccc(Cl)c(S(=O)(=O)N3CCc4ccccc43)c2)c2ccccc2N1,12.6 µM (active)
5,CCOC(=O)c1c(-c2ccc(-c3ccccc3)cc2)csc1NC(=O)c1cccc(N2C(=O)CCC2=O)c1,2.24 µM (active)
6,CCOC(=O)Cn1nnnc1C(CC)N(Cc1cccs1)Cc1cc2ccc(OC)cc2[nH]c1=O (configuration not stated),12.6 µM (active)
7,C(=C\c1nc(N2CCCCCC2)c2ccccc2n1)/c1ccccc1,6.31 µM (active)
8,CCO[C@H]1OC(C(=O)N2CCN(Cc3ccccc3)CC2)=C[C@@H](c2ccc(C(F)(F)F)cc2)[C@@H]1CCCO,3.16 µM (active)
9,COc1ccc(OC)c(-c2nc(C(=O)NC3CCN(Cc4ccccc4)CC3)cc3c2[nH]c2ccccc23)c1,4.47 µM (active)
10,CCc1nc(SCC(=O)Nc2ccc(N(C)C)cc2)n[nH]1,2.82 µM (active)
11,CCN(CC)S(=O)(=O)c1ccc(N2CCc3ccccc3C2)nc1,14.1 µM (active)
12,Cc1ccc(-c2cc(NC(=O)CCl)n(-c3ccccc3)n2)cc1,3.98 µM (active)
13,Cc1ccc(CN2CCC(CNS(=O)(=O)c3ccc(-c4ccc(=O)[nH]n4)s3)CC2)cc1,5.01 µM (active)
14,O=C(O)c1ccccc1NS(=O)(=O)c1cccc(-n2sc3ccccc3c2=O)c1,12.6 µM (active)
15,Cc1ccc(-c2cc(=O)c3ccc(F)cc3[nH]2)cc1,3.98 µM (active)
16,Cn1c(=O)n(C)c2cc(NC(=O)CCl)ccc21,2 µM (active)
17,O[C@@H](c1cc(C(F)(F)F)nc2c(C(F)(F)F)cccc12)[C@H]1CCCCN1,0.178 µM (active)
18,COc1ccc(OCCOc2ccc(S(=O)(=O)N3CCCC3)cc2C(N)=O)cc1,10 µM (active)
19,CN1CCN(c2ncnc3c2c(-c2ccccc2)cn3-c2ccc(F)cc2)CC1,11.2 µM (active)
20,Cc1[nH]c(C)c(C(=O)/C=C/c2ccc([N+](=O)[O-])cc2)c1C,7.94 µM (active)
21,O=C(O)c1cc2ccccc2c(N=Nc2cccnc2)c1O,3.98 µM (active)
22,COc1ccc(/C=C/C(=O)c2ccc(C(=O)/C=C/c3ccc(OC)c(OC)c3)cc2)cc1OC,inactive
23,COc1ccc(CN2CCN(C(=O)c3ccc(CNS(=O)(=O)c4ccc(C)cc4)cc3)CC2)c(OC)c1OC,11.2 µM (active)

row,Compound,Potency
1,O=C(Nc1ccc2[nH]ncc2c1)c1ccc(F)cc1,inactive
2,CCOc1cccc2sc(NC(=O)CCS(=O)(=O)c3ccccc3)nc12,5.62 µM (active)
3,CCCCCCCCC[n+]1cccc2c3ccccc3ccc21,0.158 µM (active)
4,C/C(=N\NC(=S)Nc1cccc(C)c1)c1ccccc1,11.2 µM (active)
5,C=CCNC(=O)c1onc(CSc2ccc(C(C)C)cc2)c1C(=O)O,inactive
6,CC(=O)N1CCc2cc(S(=O)(=O)NCCC(=O)N3CCN(c4ccccn4)CC3)ccc21,7.94 µM (active)
7,Cc1ccc(-c2cc(C(=O)N/N=C/C=C/c3ccco3)c3ccccc3n2)cc1C,14.1 µM (active)
8,COc1ccc2[nH]cc(CCCN3C(=O)c4ccccc4C3=O)c2c1,inactive
9,Cn1c(CCN2CCCC2)nc2cc(NS(=O)(=O)c3ccccc3)ccc21,3.55 µM (active)
10,O=C(O)CCCN1C(=O)/C(=C\C(Cl)=C\c2ccccc2)SC1=S,5.01 µM (active)
11,Cc1ccc(Cl)cc1Nc1nc(-c2sc(NC(=O)C(C)(C)C)nc2C)cs1,2.82 µM (active)
12,COc1cccc([C@@H]2Oc3ccc(OC)cc3C(=O)[C@H]2O)c1,7.08 µM (active)
13,O=C(C1CCC(=O)N1Cc1ccccc1Cl)N1CCN(c2cccc(Cl)c2)CC1 (configuration not stated),11.2 µM (active)
14,CCOC(=O)C1=C(C)N=c2s/c(=C\c3ccc(OCC(=O)O)cc3)c(=O)n2C1c1ccc(OC(C)C)cc1 (configuration not stated),2.51 µM (active)
15,CC(=O)c1c(C)cc(C)c(CSc2nc(C)cc(=O)[nH]2)c1C,inactive
16,Cc1ccc(C2C3=C(CC(C)(C)CC3=O)N=C3c4ccccc4C(=O)C32)cc1 (configuration not stated),7.08 µM (active)
17,CC1=C(C(=O)NC2CC(C)(C)Cc3c2cnn3-c2ccc(C)cc2)OCCO1 (configuration not stated),11.2 µM (active)
18,O=C(NCCCn1ccnc1)C(=O)NCC1OCCN1S(=O)(=O)c1ccc(F)cc1 (configuration not stated),inactive
19,CN1c2ccccc2-c2nc3ccccc3n2C1c1cccs1 (configuration not stated),4.47 µM (active)
20,COC1C(OC(=O)/C=C/C=C/C=C/C=C/C(=O)O)CCC2(CO2)C1C1(C)OC1CC=C(C)C (configuration not stated),0.0501 µM (active)
21,CCN1C(=O)[C@@H]2[C@@H](c3ccc(SC4CCCCC4)c(OC)c3)N3CCC[C@@]3(C(=O)OC)[C@@H]2C1=O,2.51 µM (active)
22,COC(=O)c1cn(C)c2ccc(S(=O)(=O)N3CCCC3)cc2c1=O,inactive
23,O=C(CNC(=O)C1CCCCC1)OC(C(=O)c1ccccc1)c1ccccc1 (configuration not stated),15.8 µM (active)

row,Compound,Potency
1,COC(=O)c1c(NC(=O)c2ccco2)sc2c1CC(C)(C)NC2(C)C,14.1 µM (active)
2,Cc1cccc(CCNC(=O)CNS(=O)(=O)c2ccc3nc(C)sc3c2)c1,1.58 µM (active)
3,COc1cccc(-c2ccc3ncnc(NCc4cccs4)c3c2)c1,5.01 µM (active)
4,CCN(CC)CCC[C@H](C)Nc1ccnc2cc(Cl)ccc12,0.501 µM (active)
5,COc1ccc(NC(=O)c2cccc(NC(=O)c3ccccc3)c2)c(OC)c1,8.91 µM (active)
6,CCC1S/C(=N/N=C/c2ccco2)N(Cc2ccccc2C)C1=O (configuration not stated),10 µM (active)
7,O=C(O)CCCCCNc1nc(-c2ccccc2)nc2ccccc12,10 µM (active)
8,CC1(C)CC(=O)C2=C(C1)OC1=C(C(=O)CC(C)(C)C1)C2c1ccc(O)cc1O,7.08 µM (active)
9,O=C(Nc1ccccc1C(F)(F)F)N1CCN(c2ccc3nnc(-c4ccc(F)cc4)n3n2)CC1,3.98 µM (active)
10,O=C(/C=C/c1ccncc1)c1ccc(NC(=O)c2ccccc2F)cc1,12.6 µM (active)
11,COc1ccccc1CCC(=O)N1CCN(S(=O)(=O)c2cc(C(F)(F)F)ccc2Cl)CC1,11.2 µM (active)
12,CCOC(=O)c1c(-c2ccc(C)cc2C)csc1NC(=O)CSc1nnnn1C,3.98 µM (active)
13,COc1ccc(CNc2ncc(-c3ccc(Cl)cc3)n2C)c(OC)c1OC,12.6 µM (active)
14,CC(=O)c1c(C)[nH]c(C(=O)COC(=O)COc2ccccc2F)c1C,inactive
15,CN(Cc1nc2ccccc2c(=O)[nH]1)C(=O)c1cccc(S(=O)(=O)N2CCc3ccccc32)c1,11.2 µM (active)
16,CN(C)c1ccc(S(=O)(=O)N2CCCCC2)cc1NC(=O)C1=NN(c2ccccc2)C(=O)CC1,3.55 µM (active)
17,CC(C)C[C@H](NC(=O)c1[nH]cnc1C(=O)N[C@@H](Cc1ccccc1)C(=O)OC(C)(C)C)C(=O)OC(C)(C)C,6.31 µM (active)
18,CCOc1ccccc1OCCC(=O)N1CCN(S(=O)(=O)c2ccccc2[N+](=O)[O-])CC1,11.2 µM (active)
19,Cc1cc(C)c(C(=O)/C=C/c2cccc3ccccc23)c(=O)[nH]1,6.31 µM (active)
20,CC1CCN(CCc2nc3cc(NS(=O)(=O)c4ccc(F)cc4)ccc3n2C)CC1,12.6 µM (active)
21,Cc1ccc(/C=C/c2ccc(N(C)C)cc2)[n+](C)c1,0.501 µM (active)
22,COc1ccc(C(=O)NCC(=O)N/N=C/c2ccc([N+](=O)[O-])s2)cc1OC,6.31 µM (active)
23,C[C@H]1CN=C2N(CCNC(=O)CCC3CCCCC3)[C@H](Cc3ccc(O)cc3)CN21,6.31 µM (active)
